Results from PubChem BioAssay AID2751 (The Scripps Research Institute Molecular Screening Center, 2010).
Hit rate of the full screen: of about 320,000 compounds, about 2,200 (0.69%) were called active. No stated cut-off is given here; in the data, active means inhibition above about 43%; inactive means the rest. The list comes from a sample in which actives are over-represented; it also holds similar structures and randomly drawn compounds.

target: Prolyl endopeptidase-like (Homo sapiens) (UniProt Q4J6C6); experiment: PREPL enzyme inhibitors, primary screen, biochemical, fluorescence polarization (AID 2751); details: recombinant PREPL, fluorescence polarization activity-based probe; at 5.96 µM; hits give high values;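 further: 0% = enzyme with DMSO and 100% = wells lacking enzyme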
Sequence (Q4J6C6 whole entry, looked up): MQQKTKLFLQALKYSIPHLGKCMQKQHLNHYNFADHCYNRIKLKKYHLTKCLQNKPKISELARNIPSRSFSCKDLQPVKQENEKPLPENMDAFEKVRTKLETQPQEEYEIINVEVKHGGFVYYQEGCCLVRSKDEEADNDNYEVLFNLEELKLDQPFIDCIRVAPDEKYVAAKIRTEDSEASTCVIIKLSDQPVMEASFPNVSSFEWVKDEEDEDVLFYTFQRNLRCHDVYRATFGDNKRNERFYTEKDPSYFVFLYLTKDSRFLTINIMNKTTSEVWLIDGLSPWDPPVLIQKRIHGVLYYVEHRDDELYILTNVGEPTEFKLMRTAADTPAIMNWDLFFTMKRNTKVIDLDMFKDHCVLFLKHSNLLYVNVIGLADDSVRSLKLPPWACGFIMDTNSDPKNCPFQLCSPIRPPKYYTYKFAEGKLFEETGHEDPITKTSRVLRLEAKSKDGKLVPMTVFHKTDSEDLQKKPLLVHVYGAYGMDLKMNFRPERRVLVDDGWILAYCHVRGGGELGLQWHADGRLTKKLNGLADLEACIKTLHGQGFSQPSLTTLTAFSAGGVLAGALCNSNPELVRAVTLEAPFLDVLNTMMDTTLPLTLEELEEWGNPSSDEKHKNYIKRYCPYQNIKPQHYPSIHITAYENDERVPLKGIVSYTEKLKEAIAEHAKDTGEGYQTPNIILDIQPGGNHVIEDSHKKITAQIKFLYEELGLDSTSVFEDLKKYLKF

inhibition, active:
COc1ccc(NC(C)=O)cc1NC(=O)CN1CCN(C2c3ccccc3-c3ccccc32)CC1 43.8%
CCN(CC)c1ccc2cc(C(N)=O)/c(=N\NC(=O)c3ccncc3)oc2c1 48.4%
Oc1c(CN2CCN(c3ccc(F)cc3)CC2)cc(Cl)c2cccnc12 53.5%
CC(=O)N1CCN(c2ccc(NCc3ccc(C(C)C)cc3)cc2)CC1 66.9%
CC[C@@H](C)[C@@H]1CN([C@@H](C)CN2CCC[C@H]2CN2C(N)=NC[C@H]2C(C)C)C(=N)N1CCc1ccc(Cl)c(Cl)c1 63.3%
COC(=O)Cc1nc2ccccc2[nH]1 47.1%
C[C@@H](CN1CCC[C@H]1CN1C(N)=NC[C@@H]1Cc1ccccc1)N1C[C@@H](Cc2ccccc2)N(CCCC2CCCC2)C1=N 54.6%
O=C(c1cccc(C(=O)N2CCN(c3ccc(F)cc3)CC2)c1)N1CCN(c2ccc(F)cc2)CC1 62.3%
CCN1C(=O)c2cccc3c(N)ccc1c23 45.6%
Cc1ccc(N2CCN(C3=NC(=O)/C(=C\c4cccs4)S3)CC2)cc1 53%
O=C(NCc1ccccn1)c1ccc2nc(-c3ccco3)c(-c3ccco3)nc2c1 46.4%
N#C/C(=C/c1ccc(N2CCCCC2)o1)C(=O)NCCc1c[nH]c2ccccc12 80.7%
Oc1c(CN2CCCC2)cc(COCc2ccccc2)c2cccnc12 63.8%
Cc1ccccc1OCC(=O)Nc1ccc(N2CCN(C(=O)C(C)C)CC2)c(Cl)c1 49.4%
Cc1ccc(C2CC(c3cccc(C)c3)n3nc(N)nc3N2)cc1 (stereo not given) 54.5%
O=C1N=C(N2CCc3ccccc3C2)S/C1=C\c1ccc(O)cc1 47.4%
CCN1/C(=C/c2ccc3ccc(C)cc3[n+]2CC)Sc2ccccc21 53.4%
Cc1ccc(NS(=O)(=O)c2ccc(N/N=C/c3ccccc3OCC(=O)O)c([N+](=O)[O-])c2)c(C)c1 49.9%
CC(=O)Nc1ccc(S(=O)(=O)Nc2ccc(N3CCCCC3)cc2)cc1 59.6%

inhibition, inactive:
O=C(NCC(=O)N1CCN(c2ccccc2F)CC1)c1cccs1 3.72%
O=C(Cn1cnc2ccccc2c1=O)NNC(=O)c1ccccc1F 9.97%
CC(Sc1nc2c([nH]c3ccccc32)c(=O)n1C)c1ccccc1 (stereo not given) -0.13%
O=C(Nc1c2c(nn1-c1ccccc1)CS(=O)(=O)C2)C1CCCC1 11.5%
COc1ccc(CNc2ncnc3ccccc23)cc1 -16.5%
CCc1ccc(S(=O)(=O)Nc2ccc(C)c(NS(C)(=O)=O)c2)cc1 -2.02%
NC(=O)c1cc2ccccc2o/c1=N/NC(=O)c1cccc(F)c1 11.6%
COP1(=O)C[C@@H](O)[C@@H](O)[C@@H](COCc2ccccc2)O1 (stereo not given in full) -5.04%
C=CCN1C(=O)C(Cc2ccc(OCC)cc2)SC1=Nc1ccc(C(=O)O)cc1 (stereo not given) -7.27%
Cc1ccc(Cn2c(SCC(=O)N/N=C/c3ccccc3OCC(=O)O)nc3ccccc32)cc1 -29%
CCc1nc2ccc(C(=O)N3CCN(c4cccc(Cl)c4)CC3)cc2nc1CC -11.3%
COC(=O)[C@]1(Cc2ccccc2)N[C@H](CN(C)S(=O)(=O)c2ccc(OC(F)(F)F)cc2)[C@@H]2C(=O)N(Cc3ccccc3)C(=O)[C@@H]21 8.99%
O=C(C1CCCN(S(=O)(=O)c2ccc([N+](=O)[O-])cc2)C1)N1CCCCC1 (stereo not given) 3.89%
CC(C)(C)OC(=O)C[C@@H]1C/C=C\C[C@@H](CC(=O)N(CCO)Cc2ccccc2)C(=O)N[C@H](Cc2ccccc2)COC1=O 14.3%
COC(=O)[C@]1(CC(C)C)N[C@H](c2ccc(SC3CCCCC3)cc2)[C@@H]2C(=O)N(C)C(=O)[C@@H]21 2.32%
CCCC(C(=O)NCc1ccco1)N(C(=O)CNS(=O)(=O)c1ccccc1)C1CCCC1 (stereo not given) -3.85%
Clc1cccc(CN2COc3c(cc(Cl)c4cccnc34)C2)c1 2.86%
COc1ccc(Cl)cc1NC(=O)CN1CCN(C(=O)N2CCOCC2)CC1 -6.54%
O=S(=O)(CCc1nc2ccccc2o1)c1ccc(Cl)cc1 -9.37%
CC[C@H]1CN2CCc3cc(OC)c(OC)cc3[C@@H]2C[C@@H]1C[C@H]1NCCc2cc(OC)c(OC)cc21 17.4%
CCOC(=O)N1CCN(S(=O)(=O)c2ccc(-n3cnnn3)cc2)CC1 -0.87%
COc1ccc(-c2cc(C(=O)Nc3ccccc3O)c3ccccc3n2)cc1 15.1%
CCn1nc(C)cc1C(=O)N1CCCC(C(=O)c2cccc(OC)c2)C1 (stereo not given) -1.89%
O=S(=O)(O)CCN1CCOCC1 25.7%
COc1cccc(NC(=O)CN2CCN(CC(=O)Nc3ccccc3Cl)CC2)c1 -3.67%
Cc1ccc(S(=O)(=O)C2C(=O)NC3(C)CC2c2ccccc2O3)cc1 (stereo not given) -1.08%
CC1CCN(C(=O)c2ccc3c(=O)n4c(nc3c2)CCCCC4)CC1 10.4%
CC(C)(CNC(=O)c1ccc(Cl)c(S(=O)(=O)N2CCc3ccccc3C2)c1)N1CCOCC1 -27.3%
CCN1C(=O)/C(=C\N2CCOCC2)SC1=S -9.93%
CCC/C(C)=N\Nc1nc2c(c(=O)n(C)c(=O)n2C)n1C 11.5%
CC1CCC2(CC1)NC(=O)N(Cc1nnc(-c3cccs3)o1)C2=O (stereo not given) 11.6%
Cc1ccc(S(=O)(=O)c2nc(-c3cccs3)oc2NCc2cccnc2)cc1 8.75%
CCN1CC(CN(C)Cc2nc(-c3ccc(Cl)cc3)no2)CC1=O (stereo not given) 18.3%
COc1ccccc1OCC(=O)Nc1c2c(nn1-c1ccc(F)cc1)CS(=O)(=O)C2 -4.94%
Cc1nn(CC(=O)Nc2ccc3c(c2)nc(CN2CCCCC2)n3C)c(=O)c2ccccc12 1.33%
CC(OC(=O)/C=C/c1ccccc1)C(=O)NC1CCCCC1C (stereo not given) -7.55%
COc1ccc(/C=N/N=C/c2c[nH]c(=O)c(C#N)c2Nc2ccccc2)cc1 5.21%
C=CC(=O)OCCOCCOCCOCCOC(=O)C=C -0.81%
CN1CCC(OC(=O)COc2ccc(Cl)cc2Cl)CC1 -6%
Cc1cc(Nc2ccccc2)n(C(=O)c2ccc(N)cc2)n1 32.7%
Cc1n[nH]c(C)c1S(=O)(=O)N1CCCC(C(=O)Nc2ccc(Br)cc2)C1 (stereo not given) -17.7%
COC(=O)COc1ccc(S(=O)(=O)Nc2ccc(NC(C)=O)cc2)cc1 3.49%
Cc1cccc(N2CCN(C(C)C(=O)N3CCc4ccccc43)CC2)c1C (stereo not given) 18.7%
COc1ccccc1C(=O)NCc1nnc(SC(C)C(=O)Nc2nccs2)n1C (stereo not given) -8.82%
S=C(NCCC1=CCCCC1)Nc1ccccc1 9.47%
O=C1NC(Cc2ccc(O)cc2)c2nc3ccc(Cl)cc3c(=O)n2-c2ccccc21 (stereo not given) 12.8%
Cc1noc(C)c1COC(=O)c1cc2ccccc2cc1O 3.42%
COc1cc(NC(=O)COC(=O)CSc2ccc3ccccc3c2)c(C)cc1[N+](=O)[O-] 26.5%
Cc1ccc(C23CC4CC(CC(C(=O)NCC(=O)O)(C4)C2)C3)cc1 5.03%
C=CCOc1ccc(/C=C/C(=O)OCC(=O)NC(C)c2ccc(F)cc2)cc1 (stereo not given) 5.51%
CCN(C[C@H]1N[C@@](CC)(C(=O)OC)[C@H]2C(=O)N(Cc3ccccc3)C(=O)[C@@H]12)S(=O)(=O)c1ccccc1 16.9%
O=C(Nc1ccc(Cl)cc1)N1CCc2[nH]c3ccccc3c2C1 14.6%
CCOc1ccccc1C1CC(c2ccccc2)Nc2nc(N)nn21 (stereo not given) 5.16%
CCCNCc1cc(OCC)c(OCC(=O)Nc2ccccc2)cc1Br -9.46%
CCC(CO)Oc1cc(NC(=O)c2cccc(F)c2)c2ncn(C(C)C)c2c1 (stereo not given) 3.94%
CC1CCN(C(=O)c2ccc(CSc3ccc(Cl)cc3)cc2)CC1 18.7%
CNC[C@H]1Oc2c(NC(=O)C3CCCCC3)cccc2C(=O)N([C@H](C)CO)C[C@@H]1C 1.75%
O=C(Nc1ccc([N+](=O)[O-])cc1)C1CC12CCC2 (stereo not given) 1.87%
C[C@H](NC(=O)c1ccccc1Cl)C(=O)OCC(=O)N1CCN(c2ccccc2)CC1 13.3%
NC1=NC[C@@H](Cc2ccc(O)cc2)N1CC1CCCCC1 9.91%
COc1ccc(C(=O)COC(=O)c2ccc([N+](=O)[O-])s2)cc1OC 34.6%
Cc1ccc(N2CCN(/N=C/c3cccs3)CC2)cc1 10.6%
CCn1nc(C(=O)NNS(=O)(=O)c2cc(/C=C/C(=O)O)cc(OC)c2OC)c2ccccc2c1=O 1.44%
O=C(O)CSCc1ccc(C(=O)O)o1 7.09%
Cc1ccc(Nc2nc(Cl)c(C=O)s2)cc1 -3.94%
CCC(CO)Oc1cc(NC(=O)c2ccc(Cl)cc2)c2ncn(C(C)C)c2c1 (stereo not given) 13%
COc1ccc2c(c1)CCNC2Cc1ccc(OC)c(O)c1 (stereo not given) 11.1%
CC(C)CN(C(=O)CN1CCN(S(=O)(=O)c2ccccc2)CC1)c1c(N)n(CC(C)C)c(=O)[nH]c1=O 9.18%
CN=C1SC(CC(=O)Nc2ccc(C(=O)O)cc2)C(=O)N1C (stereo not given) 1.69%
CCN(CC(=O)Nc1c(F)cccc1F)C(=O)c1cnc(C)cn1 3.72%
Cn1c(CC2Sc3ccccc3NC2=O)nnc1SCC(=O)c1ccc(Cl)cc1 (stereo not given) -2.92%
